# ATXN viability: viability counter-screen for ATXN expression inhibitors. AID 651635. Potency, µM (titrated, usually from 56.7 µM), most hits filed as cytotoxic. S2 cells (HEK-293 line with an ATXN2-luciferase reporter) viability, CellTiter-Fluor protease fluorescence, 24 h. 400,000 compounds, 0.49% hits; also: nearly all actives have a fitted effect of over 40% in size
# KB-V1 MDR tox: kills drug-selected multidrug resistant KB-V1 cells. 400,000 compounds, 3.4% hits. Potency, µM (highest dose often 46.1 µM), actives largely listed as cytotoxic. KB-V1 MDR cells viability, CellTiter-Glo, 72 h; also: % is scaled to controls: 0 for no effect and ±100 for the full control effect; nearly all actives have a fitted effect of over 60% in size
#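 KB-V1, DMEM (no phenol red) + 10% FBS; cpd pin-transferred, titration series; 72 h, 37 degrees C; CellTiter-Glo, luminescence. Data normalized, curve-fit.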
# KB-3-1 tox: KB-3-1 parental cell cytotoxicity; KB-3-1 viability, CellTiter-Glo ATP luminescence, 72 h; Potency, µM (highest dose often 46.1 µM), most hits filed as cytotoxic; 400,000 compounds, 1.4% hits; also: % is scaled to controls: 0 for no effect and ±100 for the full control effect; nearly all actives have a fitted effect of over 60% in size
#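 Parental KB-3-1 adenocarcinoma cells in phenol-red-free DMEM with 10% FBS were pin-treated with compounds at several concentrations, incubated 72 h at 37 °C, and viability read by CellTiter-Glo luminescence; concentration-effect curves were fitted after normalization.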
# ATXN2 expr inh: reduces ATXN2 reporter expression in HEK-293 cells; HEK-293 ATXN2-luciferase reporter, luminescence, 24 h; Potency, µM (doses to about 57 µM), for the others: at the top dose activity change, negative = inhibition, hits mostly inhibitors; 360,000 compounds, 0.72% hits; AID 1745845; also: % is scaled to controls: 0 for no effect and ±100 for the full control effect; nearly all actives have a fitted effect of over 55% in size
#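 qHTS (up to 57 uM final) was run with 24 h compound exposure of reporter cells at 37 °C. Each well was multiplexed: SteadyGlo luminescence measured ATXN2-luciferase expression after a fluorogenic Gly-Phe-AFC viability readout (25 uM final).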
# HT1080NT lethal: kills 2HG-producing HT-1080-NT fibrosarcoma cells | HT-1080-NT fibrosarcoma viability, CellTiter-Glo ATP luminescence, 48 h | Potency, µM (titrated, usually from 46.1 µM), for inactives: at the highest dose activity, negative = less viability, actives largely listed as cytotoxic | 360,000 compounds, 1.6% hits;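 also: NT is the 2HG producing partner of a matched IDH1 knockdown line; 0% = DMSO-treated cells and -100% = media-only wells without cells; nearly all actives have a fitted effect of over 55% in size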
#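 HT-1080-NT fibrosarcoma cells (2HG-overproducing), 750 cells/well in RPMI with 5% FBS, dosed after 2 h and incubated 48 h at 37C. CellTiter-Glo luminescence normalized to DMSO and no-cell wells; concentration-response curves fitted and classed.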
# HT1080 IDH1KD tx: HT-1080 IDH1 knockdown cell toxicity (counter line); HT-1080 IDH1 knockdown viability, ATP luminescence, 48 h; Potency, µM (doses to about 46.1 µM), without a hit: at the highest dose activity, negative = toxicity, hits mostly cytotoxic; 360,000 compounds, 2% hits;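 also: 0% = DMSO wells and -100% = cell-free medium wells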
#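 Viability of IDH1-knockdown HT-1080 fibrosarcoma cells was assessed by CellTiter-Glo after 48 h at 37 °C with titrated compound; concentration-effect curves were classified by fit quality and response size.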
# The depositor's hits bear a star; i = inactive; ? = inconclusive; / = no result given. Most compounds without a hit are left out; they make up all but 6.2% or so of the library. Calls follow the shape of the dose curve; as a rule, active = well fitted curve in the direction sought with a large enough effect; inconclusive = small, poorly fitted or top-dose-only effect, or another doubt; inactive = no such curve, though single readings can be large; an effect the other way counts as inactive or inconclusive. Potency is read from the fitted curve at half-maximal effect.
SMILES,ATXN viability,KB-V1 MDR tox,KB-3-1 tox,ATXN2 expr inh,HT1080NT lethal,HT1080 IDH1KD tx
Clc1cccc(Cc2c(C3CCCCC3)nc3ccc(Br)cn23)c1,?,i,i,-16%,?,?
CN(C(=O)c1ccc(S(=O)(=O)N(C)C)cc1)c1ccc2ccccc2c1,i,i,i,-8%,2%,-18%
COc1ccccc1-c1ccc(C(=O)N(C)CC2COCCO2)c(N2CCN(c3ccccc3F)CC2)n1 (centres undefined),i,/,/,/,/,/
O=C(Nc1ccc(-c2nc3ccccc3o2)cc1)c1ccc(N2CCOCC2)c([N+](=O)[O-])c1,i,i,i,-9%,-23%,2%
Cc1nc(NCc2c(F)cccc2F)sc1-c1ccn(CCN2CCOCC2)n1,i,/,/,/,/,/
COC(=O)N1CCN(c2ccc(OC)cc2)CC1,i,?,i,0%,?,0%
COc1ccc(S(=O)(=O)Nc2cc3c4c(oc3c3ccccc23)CCCC4=O)cc1,?,5.2µM*,7.3µM*,-30%,?,3.7µM*
CCOc1ccc(NC(=O)CSc2nc3ccccc3c(=O)n2CCC(=O)NC2CCCCC2)cc1,i,i,i,10%,/,/
CSc1ccc(CN(C)C(=O)CNC(=O)c2ccc3c(c2)OCO3)cc1,?,21µM*,i,-4%,2%,14%
Cc1cc(-n2c(C)nc3ccccc3c2=O)ccc1NC(=O)c1cccc([N+](=O)[O-])c1,i,i,i,-16%,/,/
O=C(Oc1cccc2cccnc12)c1cccc(N2C(=O)C3C4CCC(C4)C3C2=O)c1 (centres undefined),/,i,i,-26%,?,?
Cc1c(C(=O)Nc2ccccn2)oc2ccccc12,i,10µM*,i,68%,-8%,?
CN[C@H]1CCc2cc(OC)c(OC)c(OC)c2-c2ccc(N(C)CC(OC)OC)c(=O)cc21,14µM*,?,2.6µM*,/,4.1µM*,?
COc1ccc(-n2cnnc2SCC(=O)Nc2cc(S(=O)(=O)N3CCCCC3)ccc2C)cc1,i,?,i,-1%,-3%,6%
Cc1cc(NC(=O)CSc2nnc(-c3c[nH]c4ccccc34)n2-c2ccc(Cl)cc2)no1,?,i,i,-3%,-3%,11µM*
CCSc1nnc(NC(=O)CSc2nnc(Cc3cccn3C)n2-c2ccc(F)cc2)s1,i,16µM*,i,-5%,-6%,6%
Cc1cc(C)c2nc(N3CCCN(C(=O)c4ccco4)CC3)c(C#N)cc2c1,/,i,i,/,-3%,-4%
COc1ccc(-n2c(COc3cccc4ccccc34)nnc2SCC#N)cc1,i,i,?,-13%,?,?
O=c1oc2ccccc2c(N2CCCCC2)c1CN1CCCCC1,i,i,i,-4%,12%,5%
CCCCCCC[n+]1ccc(C)c2ccccc21,/,i,0.58µM*,/,/,/
CCC1CCCCN1C(=O)CSc1n[nH]c(-c2ccccc2)n1 (centres undefined),/,i,i,/,/,/
O=C(Nc1cccc([N+](=O)[O-])c1)Nc1cccc([N+](=O)[O-])c1,i,i,i,0%,?,?
Cc1ccc(Oc2ccccc2/C=C2\SC(=O)N(C)C2=O)cc1,i,16µM*,i,-6%,-29%,-17%
Cc1cc(Cl)ccc1NC(=O)CN1C(=O)NC2(CCCC2)C1=O,i,i,?,21%,-6%,4%
COc1ccc(CCNC(=O)CCn2c(=O)[nH]c3cc(OC)c(OC)cc3c2=O)cc1OC,i,i,i,-12%,-7%,-1%
CCC(C)NC(=O)Cn1c(=O)n(Cc2ccc(C(=O)NCc3ccc(C)cc3)cc2)c(=O)c2ccccc21 (centres undefined),i,i,i,4%,/,/
CC1(C)SCCN(S(=O)(=O)c2ccc(OCC#CCO)cc2)[C@@H]1C(=O)NO,/,/,/,-14%,/,/
Cc1nc2nc(C)n(CCN3CCOCC3)c(=O)c2c(-c2cccc([N+](=O)[O-])c2)c1C(=O)CCCCCCCCCCN1CCC(c2ccccc2)(c2ccccc2)CC1,/,7.3µM*,?,?,?,21µM*
CCC1CCCCN1S(=O)(=O)c1ccc(N2CCCCS2(=O)=O)cc1 (centres undefined),i,i,i,-7%,/,/
